Assay results from PubChem BioAssay.
The source made the active and inactive calls.

Columns and labels:
[1] = system: Plasmodium falciparum Sir2 (PF13_0152, Sir2A); test: pfSir2 binders on small-molecule microarrays, primary screen, biochemical, small-molecule microarray, 635 nm fluorescence (AID 1098); conditions: small-molecule microarray binding, fluorescence 635 nm; higher = more signal;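 also: score merges spot fluorescence intensity with its signal-to-noise ratio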
[2] = small-molecule microarray binders of probe aDKK1, primary screen, biochemical, biotinylated probe, 635/667 nm fluorescence (AID 1099); conditions: higher = more signal;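 also: score merges 667nm spot fluorescence with signal to noise across triplicate slides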
[3] = small-molecule microarray binders of probe aCHRDL2, primary screen, biochemical, biotinylated probe, 635/667 nm fluorescence (AID 1100); conditions: higher = more signal
[4] = splicing luciferase reporter signal modulators, primary screen, spliceosome inhibition project, cell-based, HEK293, splice +/- reporter (AID 1101); conditions: luminescence, 24 h, higher = more signal, called active from +8 up or from −8 down;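 also: HEK293 cells carrying a splicing-competent luciferase reporter gene; test concentration not given here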
[5] = target: Fibroblast growth factor 10 (Homo sapiens) (UniProt O15520); test: FGF10 binders on small-molecule microarrays, primary screen, biochemical, small-molecule microarray, 635 nm fluorescence (AID 1102); conditions: FGF10 binding, fluorescence 635 nm, higher = more signal
[6] = system: glycogen synthase kinase-3 (GSK3A per assay name; protocol says GSK3B); test: GSK3 binders on small-molecule microarrays, primary screen, biochemical, small-molecule microarray, 635 nm fluorescence, GSK3A (AID 1103); conditions: small-molecule microarray binding, fluorescence 635 nm; higher = more signal; also: the record names both GSK3A and GSK3B
[7] = target: Epidermal growth factor receptor (Homo sapiens) (UniProt P00533); test: EGFR binders on small-molecule microarrays, primary screen, biochemical, small-molecule microarray, 635 nm fluorescence (AID 1104); conditions: EGFR binding, higher = more signal;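 also: score merges 667 nm emission intensity with spot signal to noise over triplicate slides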
[8] = target: Follistatin-related protein 3 (Homo sapiens) (UniProt O95633); test: FSTL3 binders on small-molecule microarrays, primary screen, biochemical, small-molecule microarray, 635 nm fluorescence (AID 1105); conditions: FSTL3 binding, higher = more signal;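 also: score merges emission near 667 nm and signal to noise per printed spot across three slides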
[9] = target: Dickkopf-related protein 1 (Homo sapiens) (UniProt O94907); test: DKK1 binders on small-molecule microarrays, primary screen, biochemical, small-molecule microarray, 635 nm fluorescence scan (AID 1106); conditions: DKK1 binding, higher = more signal;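 also: score merges emission near 667 nm with signal to noise over three replicate slides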
[10] = system: Inhibin beta A chain (activin A); test: INHBA (activin A) binders on microarrays, primary screen, biochemical, small-molecule microarray, 635 nm fluorescence scan (AID 1107); conditions: small-molecule microarray binding, higher = more signal;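 also: mouse activin A protein probed at 4.33 µg/mL on printed slides; score merges bound-protein fluorescence near 667 nm with spot signal-to-noise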
[11] = system: Human papillomavirus type 1a protein E7 (residues 44-93); test: HPV1a E7 fragment binders on microarrays, primary screen, biochemical, small-molecule microarray, residues 44-93, 635 nm fluorescence (AID 1108); conditions: small-molecule microarray binding, fluorescence 635 nm; higher = more signal;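 also: E7 fragment applied at 1 µg/mL in TBST for 1 h at 4 C; score combines spot fluorescence with its signal to noise ratio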
[12] = modulators of HCV replicon luciferase signal, primary screen, HCV replication inhibitor project, Huh7 cells, luciferase reporter (AID 1109); conditions: 48 h, higher = more signal;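 also: huh7 hepatoma cells harbouring a luciferase neomycin HCV replicon reporter; luciferase luminescence as measure of HCV replicon replication; test concentration not given here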
[13] = target: Left-right determination factor 2 (Homo sapiens) (UniProt O00292); test: LEFTY2 binders on small-molecule microarrays, primary screen, biochemical, small-molecule microarray, 635 nm fluorescence scan (AID 1110); conditions: LEFTY2 binding, higher = more signal
[14] = target: Calmodulin-1 (Homo sapiens) (UniProt P0DP23); test: CALM1 binders on microarrays, EGTA buffer, profiling panel, biochemical, small-molecule microarray, Cy5-labelled CALM1 (AID 1111); conditions: Cy5-CALM1 binding fluorescence, higher = more signal;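 also: labelled calmodulin applied in Tris saline Tween buffer holding calcium plus EGTA and DTT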
[15] = target: Calmodulin-1 (Homo sapiens) (UniProt P0DP23); test: calcium-bound CALM1 binders on microarrays, profiling panel, artefact control for SMM control-protein annotation, biochemical, small-molecule microarray, Cy5-labelled CALM1, plus calcium (AID 1112); conditions: Cy5-CALM1 binding fluorescence, higher = more signal;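 also: score merges spot fluorescence with signal to noise from triplicate slides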
[16] = small-molecule microarray binders of probe aWnt5a, primary screen, biochemical, biotinylated probe, 635/667 nm fluorescence (AID 1113); conditions: higher = more signal;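 also: score merges 667 nm fluorescence intensity with signal-to-noise per printed feature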
[17] = small-molecule microarray binders of probe aShh, primary screen, biochemical, biotinylated probe, 635/667 nm fluorescence (AID 1114); conditions: higher = more signal;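 also: probe is biotin-labelled aShh protein from a stem cell growth factor screen; measures binding of labelled protein to compounds printed on the slide; score merges feature fluorescence at 667 nm with signal-to-noise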
[18] = small-molecule microarray binders of probe aNog, primary screen, biochemical, biotinylated probe, 635/667 nm fluorescence (AID 1115); conditions: higher = more signal;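 also: probe is biotinylated aNog protein used at 0.15 µg/mL for 1 h at 4 C; z-score combines 667 nm fluorescence of each spot with its signal to noise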
[19] = target: Torsin-1A-interacting protein 1 (Homo sapiens) (UniProt Q5JTV8); test: LAP1 binders from COS7 cell lysate, primary screen, small-molecule microarray, 635/667 nm fluorescence (AID 1116); conditions: COS7-hLAP1 lysate binding, 635 nm fluorescence, higher = more signal
[20] = target: Alpha-bungarotoxin (Bungarus multicinctus) (UniProt P60615); test: alpha-bungarotoxin binders on microarray, profiling panel, artefact control for SMM control protein annotation, biochemical, small-molecule microarray, Alexa647 label, 635/667 nm fluorescence (AID 1117); conditions: alpha-BTX-A647 binding fluorescence, higher = more signal
Chain of Alpha-bungarotoxin (Bungarus multicinctus) (P60615 whole entry, looked up): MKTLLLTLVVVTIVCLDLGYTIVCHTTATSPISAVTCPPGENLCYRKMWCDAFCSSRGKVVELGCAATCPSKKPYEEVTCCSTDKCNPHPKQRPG

Chain of Epidermal growth factor receptor (Homo sapiens) (P00533 whole entry, looked up): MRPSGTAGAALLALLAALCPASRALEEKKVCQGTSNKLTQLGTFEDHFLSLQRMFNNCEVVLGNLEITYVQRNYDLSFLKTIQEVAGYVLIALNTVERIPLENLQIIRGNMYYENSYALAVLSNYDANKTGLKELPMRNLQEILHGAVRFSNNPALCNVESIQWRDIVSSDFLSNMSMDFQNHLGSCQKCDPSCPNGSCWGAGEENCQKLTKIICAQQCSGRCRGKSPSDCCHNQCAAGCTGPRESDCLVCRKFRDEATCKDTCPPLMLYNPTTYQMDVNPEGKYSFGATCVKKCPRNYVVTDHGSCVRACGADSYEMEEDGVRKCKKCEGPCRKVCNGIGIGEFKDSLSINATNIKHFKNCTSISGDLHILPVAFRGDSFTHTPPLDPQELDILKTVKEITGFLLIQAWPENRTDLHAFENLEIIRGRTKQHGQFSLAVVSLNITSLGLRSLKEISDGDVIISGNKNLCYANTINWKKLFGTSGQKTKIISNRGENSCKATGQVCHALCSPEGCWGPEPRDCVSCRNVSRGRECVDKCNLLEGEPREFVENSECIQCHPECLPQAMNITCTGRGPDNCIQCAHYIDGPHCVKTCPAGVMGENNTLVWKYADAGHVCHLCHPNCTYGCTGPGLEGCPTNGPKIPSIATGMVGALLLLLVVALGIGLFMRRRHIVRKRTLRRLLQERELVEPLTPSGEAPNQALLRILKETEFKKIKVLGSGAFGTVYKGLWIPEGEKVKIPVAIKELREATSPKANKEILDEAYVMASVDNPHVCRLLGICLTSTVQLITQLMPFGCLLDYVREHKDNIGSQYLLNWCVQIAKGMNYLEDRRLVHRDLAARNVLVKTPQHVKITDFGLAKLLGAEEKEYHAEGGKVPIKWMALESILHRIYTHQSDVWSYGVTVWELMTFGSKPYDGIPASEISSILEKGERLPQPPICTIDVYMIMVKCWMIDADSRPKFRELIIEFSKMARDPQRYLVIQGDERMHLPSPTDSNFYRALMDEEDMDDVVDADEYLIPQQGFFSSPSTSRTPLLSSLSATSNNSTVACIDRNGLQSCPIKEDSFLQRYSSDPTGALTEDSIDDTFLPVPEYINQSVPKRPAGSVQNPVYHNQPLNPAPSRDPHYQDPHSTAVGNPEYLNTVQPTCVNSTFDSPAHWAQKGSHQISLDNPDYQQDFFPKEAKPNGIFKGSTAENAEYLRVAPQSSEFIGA
Chain of Left-right determination factor 2 (Homo sapiens) (O00292 whole entry, looked up): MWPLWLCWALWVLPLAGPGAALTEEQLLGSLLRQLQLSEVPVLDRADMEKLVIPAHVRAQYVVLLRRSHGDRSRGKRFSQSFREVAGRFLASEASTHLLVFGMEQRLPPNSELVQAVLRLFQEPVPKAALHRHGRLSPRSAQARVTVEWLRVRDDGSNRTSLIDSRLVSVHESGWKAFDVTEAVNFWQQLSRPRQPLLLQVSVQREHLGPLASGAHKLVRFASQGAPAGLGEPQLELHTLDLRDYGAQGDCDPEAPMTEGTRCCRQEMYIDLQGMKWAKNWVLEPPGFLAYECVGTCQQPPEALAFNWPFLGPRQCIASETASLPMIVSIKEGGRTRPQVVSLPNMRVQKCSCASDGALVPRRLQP
Chain of Torsin-1A-interacting protein 1 (Homo sapiens) (Q5JTV8 whole entry, looked up): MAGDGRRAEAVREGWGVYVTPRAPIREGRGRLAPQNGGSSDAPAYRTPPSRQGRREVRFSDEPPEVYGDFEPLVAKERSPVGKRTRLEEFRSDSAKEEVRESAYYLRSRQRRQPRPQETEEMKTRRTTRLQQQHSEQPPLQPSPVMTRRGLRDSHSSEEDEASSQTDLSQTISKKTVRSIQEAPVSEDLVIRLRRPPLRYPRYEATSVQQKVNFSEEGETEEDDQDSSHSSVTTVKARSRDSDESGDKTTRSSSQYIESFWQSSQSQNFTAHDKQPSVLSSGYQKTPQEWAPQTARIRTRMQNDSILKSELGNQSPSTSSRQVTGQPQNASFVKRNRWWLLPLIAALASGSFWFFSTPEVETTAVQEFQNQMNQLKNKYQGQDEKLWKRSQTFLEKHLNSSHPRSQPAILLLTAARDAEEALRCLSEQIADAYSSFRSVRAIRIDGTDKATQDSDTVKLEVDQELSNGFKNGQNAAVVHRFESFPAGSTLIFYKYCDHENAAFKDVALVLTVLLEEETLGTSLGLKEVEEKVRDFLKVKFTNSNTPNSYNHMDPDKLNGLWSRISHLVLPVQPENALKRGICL
Chain of Follistatin-related protein 3 (Homo sapiens) (O95633 whole entry, looked up): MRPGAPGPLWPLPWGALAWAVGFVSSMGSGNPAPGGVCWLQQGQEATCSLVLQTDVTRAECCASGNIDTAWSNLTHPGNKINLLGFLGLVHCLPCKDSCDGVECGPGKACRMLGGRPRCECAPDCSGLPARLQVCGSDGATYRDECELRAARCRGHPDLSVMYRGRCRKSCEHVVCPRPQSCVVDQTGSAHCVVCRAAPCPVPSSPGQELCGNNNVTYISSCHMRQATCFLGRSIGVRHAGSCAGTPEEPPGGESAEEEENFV
Chain of Dickkopf-related protein 1 (Homo sapiens) (O94907 whole entry, looked up): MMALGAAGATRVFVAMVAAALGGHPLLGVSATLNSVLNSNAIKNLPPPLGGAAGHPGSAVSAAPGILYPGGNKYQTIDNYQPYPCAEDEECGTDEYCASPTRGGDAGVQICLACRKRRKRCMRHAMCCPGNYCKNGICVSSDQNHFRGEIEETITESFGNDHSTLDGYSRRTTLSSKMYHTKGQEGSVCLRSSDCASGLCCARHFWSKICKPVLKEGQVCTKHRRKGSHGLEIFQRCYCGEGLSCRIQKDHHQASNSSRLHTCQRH
Chain of Fibroblast growth factor 10 (Homo sapiens) (O15520 whole entry, looked up): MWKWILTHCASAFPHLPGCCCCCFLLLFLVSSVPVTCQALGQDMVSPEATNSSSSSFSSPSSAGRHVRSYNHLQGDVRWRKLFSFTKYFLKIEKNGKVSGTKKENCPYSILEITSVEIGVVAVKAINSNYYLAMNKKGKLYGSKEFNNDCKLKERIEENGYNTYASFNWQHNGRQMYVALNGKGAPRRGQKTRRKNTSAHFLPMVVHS

| SMILES | composite z-score [1] | composite z-score [2] | composite z-score [3] | z-score [4] | composite z-score [5] | composite z-score [6] | composite z-score [7] | composite z-score [8] | composite z-score [9] | composite z-score [10] | composite z-score [11] | z-score [12] | composite z-score [13] | composite z-score [14] | composite z-score [15] | composite z-score [16] | composite z-score [17] | composite z-score [18] | composite z-score [19] | composite z-score [20] |
| --- | --- | --- | --- | --- | --- | --- | --- | --- | --- | --- | --- | --- | --- | --- | --- | --- | --- | --- | --- | --- |
| C=C(COC)/C(=C/C[C@@H](OC(C)=O)c1ccc(CO)o1)c1cnc2ccccc2c1 | 0.974 | 0.201 | -0.189 | -0.683 (inactive) | 1.46 | 1.32 | 1.57 | 1.5 | 1.13 | 1.74 | 1.31 | -0.638 | 1.07 | 0.0708 | -0.6 | -0.0425 | -0.0146 | 0.256 | 2.19 | 2.76 |
| COc1ccc([Si](C)(C)[C@H]2[C@H](CC(=O)N3Cc4ccccc4C[C@H]3CO)O[C@@]3(C(=O)N(Cc4ccc(N5CCC5=O)cc4)c4ccccc43)[C@@H]2C)cc1 | 1.21 | -0.283 | 0.51 | -0.315 (inactive) | 1.15 | 0.972 | 1.11 | 1.44 | 1 | 1.28 | 1.37 | -3.99 | 1.22 | 1.02 | -0.89 | 0.0158 | -0.144 | 1.65 | 1.45 | 0.548 |
| O=C1O[C@H](c2ccccc2)[C@H](c2ccccc2)N2[C@H]1[C@@H](C(=O)Nc1nc3ccccc3s1)[C@]1(C(=O)Nc3ccc(C#CCCO)cc31)[C@H]2c1ccc(OCCO)cc1 | 1.59 | -0.198 | -0.144 | -0.0209 (inactive) | 1.33 | 1.31 | 0.468 | 1.14 | 0.379 | 0.408 | 1.39 | -1.65 | 0.436 | 1.26 | 0.0502 | 0.0927 | 0.184 | 1.15 | 1.07 | 0.753 |
| [N-]=[N+]=NCc1ccccc1C[C@]1(C(=O)N2CCOCC2)N=C(c2ccc(OCCCO)cc2)O[C@H]1c1ccccc1N=[N+]=[N-] | 1 | 0.873 | 0.93 | -0.928 (inactive) | 1.31 | 1.33 | 0.466 | 1.37 | 0.234 | 0.878 | 1.44 | -2.21 | 0.536 | 1.14 | 0.792 | 0.0873 | 0.385 | 0.49 | 1.73 | 1.14 |
| COc1ccc([Si](C)(C)[C@H]2[C@H](CCn3cc([C@H](O)c4ccccc4)nn3)O[C@@]3(C(=O)N(Cc4cccc(N5CCOC5=O)c4)c4ccccc43)[C@@H]2C)cc1 | 0.463 | 0.0739 | -0.313 | 0.36 (inactive) | 0.339 | 0.709 | 0.334 | 0.769 | 0.913 | 0.464 | 0.96 | -2.36 | 0.481 | 0.0776 | -0.182 | 0.0094 | -0.349 | -0.0612 | 0.0061 | 0.353 |
| O=C1O[C@H](c2ccccc2)[C@H](c2ccccc2)N2[C@H]1[C@@H](C(=O)O)[C@]1(C(=O)Nc3ccc(C#CC4=CCCCC4)cc31)[C@H]2c1ccccc1OCCO | 1.49 | -0.738 | 0.134 | -0.246 (inactive) | 1.19 | 1.32 | 0.228 | 1.23 | 0.455 | 1.01 | -0.65 | -2.4 | 0.663 | 1.61 | 0.179 | 0.795 | -0.602 | 0.948 | 0.926 | 2.23 |
| CC(C)C[C@@H]1NC(=O)[C@H]2C[C@@H](C(=O)NCCCCCCN)[C@@H](c3ccc(O)cc3)N2C1=O | 1.59 | 1.06 | 0.808 | 0.823 (inactive) | 0.23 | 0.247 | 0.106 | 0.69 | 0.731 | 1.23 | 0.302 | 0.742 | 0.057 | 0.143 | 0.307 | 0.055 | -0.214 | 0.103 | 1.13 | 0.585 |
| O=C(NCC(F)(F)F)[C@@H]1c2ccccc2C(=O)N(C2CCCCC2)[C@H]1c1ccc(CO)cc1 | 1.56 | 0.121 | 0.528 | 0.283 (inactive) | 0.0573 | -0.0294 | -0.759 | 0.177 | -0.783 | -0.0906 | 0.268 | -1.7 | -0.382 | 0.218 | -0.403 | -0.172 | -0.138 | -0.342 | -0.257 | 1.43 |
| CCCCCN1CC=CC23O[C@@H]4/C=C\CCCOC(=O)C4[C@H]2C(=O)N(C(CO)C(C)C)[C@@H]3C1=O (stereo not given in full) | 1.24 | -0.248 | -0.0212 | -0.455 (inactive) | 0.0758 | -0.949 | -0.637 | -0.188 | -0.148 | 1.05 | -0.453 | 0.568 | -0.358 | -0.33 | -0.272 | -0.0107 | -0.416 | -0.158 | 0.174 | -0.0063 |
| O=C1[C@H]2C=C(Br)[C@H](C[C@@H]2OCCCCO)[C@@]12CO2 | 1.02 | -0.257 | -0.504 | -0.238 (inactive) | 0.177 | 0.0613 | 0.224 | -0.0883 | 0.438 | 0.646 | -0.875 | -1.98 | 0.307 | -0.442 | -1.04 | -0.0944 | 0.149 | 0.101 | -0.272 | -0.032 |
| O=C(NCc1ccccc1)[C@@]1(Cc2ccccc2)N=C(c2ccc(OCCCO)cc2)O[C@H]1c1ccccc1 | 0.652 | 1.15 | 1.23 | 0.915 (inactive) | 0.366 | 0.3 | -0.47 | 0.448 | -0.996 | 0.425 | 1.11 | -2.57 | -0.699 | 2.36 | 1.09 | 0.055 | -0.181 | 1.36 | 2.02 | 1.1 |
| CCN(CC)c1ccc(N2CC=CC34O[C@@H]5/C=C\CCCOC(=O)C5[C@H]3C(=O)N(CCO)[C@@H]4C2=O)cc1 (stereo not given in full) | 1.1 | -0.221 | 0.63 | -0.375 (inactive) | -1.12 | -0.404 | -1.28 | -0.957 | -1.14 | 0.0809 | -0.0422 | -0.684 | -0.85 | -0.557 | 0.172 | -0.113 | -0.0769 | -0.406 | -0.233 | -0.259 |
